Measurements as given in PubChem BioAssay AID1946 (Johns Hopkins Ion Channel Center, 2009).
The campaign covered roughly 2,400 compounds. About 180 (7.5%) were called active.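 How the source made its calls: active means readout below zero, meaning a drop past 3 SD under the dofetilide-free negative control mean; inactive means the rest.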 What follows is part of a selection rich in actives, with near analogues and random picks from the rest.

molecular target: Potassium voltage-gated channel subfamily KQT member 2 (Rattus norvegicus) (UniProt O88943); assay: KCNQ2 blockade in CHO cells – cell-based, FluxOR thallium flux, counter-screen for hERG block protector project, confirmation (AID 1946); details: FluxOR thallium flux fluorescence, at 10 µM, hits give low values, zero marks the 3-SD hit cutoff
Sequence (O88943 whole entry, looked up): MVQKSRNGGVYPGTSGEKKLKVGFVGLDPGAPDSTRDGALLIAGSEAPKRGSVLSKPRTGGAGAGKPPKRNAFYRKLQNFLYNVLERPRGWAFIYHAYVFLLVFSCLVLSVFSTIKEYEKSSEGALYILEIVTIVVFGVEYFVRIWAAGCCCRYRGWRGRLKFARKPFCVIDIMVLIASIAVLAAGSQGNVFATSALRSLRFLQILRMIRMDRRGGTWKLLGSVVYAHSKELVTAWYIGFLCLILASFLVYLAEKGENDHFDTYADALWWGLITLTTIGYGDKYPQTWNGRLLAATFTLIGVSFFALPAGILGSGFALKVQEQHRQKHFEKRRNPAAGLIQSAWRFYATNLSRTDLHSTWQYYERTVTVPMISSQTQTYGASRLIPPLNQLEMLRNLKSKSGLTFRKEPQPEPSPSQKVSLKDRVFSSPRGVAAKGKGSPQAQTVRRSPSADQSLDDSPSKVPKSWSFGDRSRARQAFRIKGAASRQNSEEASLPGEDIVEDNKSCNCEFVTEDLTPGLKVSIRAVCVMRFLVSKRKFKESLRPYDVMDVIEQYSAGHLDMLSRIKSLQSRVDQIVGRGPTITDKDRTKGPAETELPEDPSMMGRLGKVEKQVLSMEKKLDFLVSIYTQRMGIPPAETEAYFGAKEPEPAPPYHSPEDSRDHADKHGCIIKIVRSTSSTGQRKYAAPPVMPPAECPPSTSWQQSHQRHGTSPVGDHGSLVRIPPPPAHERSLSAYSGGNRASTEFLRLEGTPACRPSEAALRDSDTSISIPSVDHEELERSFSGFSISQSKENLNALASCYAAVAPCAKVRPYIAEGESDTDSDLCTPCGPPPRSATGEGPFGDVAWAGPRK

SMILES | activity change vs negative control
CCOC(=O)N1CCN(c2c(-c3ccc(C)c(C)c3)c(=O)c2=O)CC1 | 20.5% (inactive)
CCOc1cc(N2CCOCC2)c(OCC)cc1NC(=O)CCC1CCCC1 | 104% (inactive)
CC1CCN(C(=S)NC(=O)c2cccc([N+](=O)[O-])c2)CC1 | 37.1% (inactive)
c1ccc(-c2ccnc3nc(N4CCN(c5ccccc5)CC4)nn23)cc1 | -4.9% (active)
O=C(CS(=O)(=O)Cc1ccccc1)Nc1ccc(Cl)cn1 | 7.9% (inactive)
COc1ccc(NC(=O)CSCC(=O)Oc2c(OC)cccc2OC)cc1 | -7.6% (active)
Cc1ccccc1C(=O)NNC(=O)C(=O)Nc1cccc(Cl)c1C | 40.7% (inactive)
O=C(NNc1nc2c(F)cccc2s1)c1cc(=O)c2ccccc2o1 | 4.5% (inactive)
C=CCN(CC=C)C(=S)NC(=O)c1ccc(OC)cc1 | 31.6% (inactive)
Oc1c(Br)cc(Br)cc1C=Nc1ccc2[nH]ncc2c1 | 54.4% (inactive)
Cn1ncc2c(NNC(=O)Cc3ccccc3)ncnc21 | 15.1% (inactive)
O=C(c1ccc(C(F)(F)F)cc1)C1CCCN(C(=O)CCc2ccncc2)C1 (configuration not stated) | 4.7% (inactive)
Cc1cccc(NC(=O)C(=O)NNC(=O)c2ccc(C(C)(C)C)cc2)c1 | 134% (inactive)
Oc1c(Br)cc(Cl)cc1C=Nc1ccccc1Br | 57.7% (inactive)
Cc1ccc(/C=C/C(=O)C2C(=O)c3ccccc3C2=O)cc1 | 69.5% (inactive)
COc1ccc(C(=O)NC(=S)N(Cc2ccccc2)Cc2ccccc2)cc1 | 51.4% (inactive)
Cc1nnc(NC(=O)C2CCCN(S(=O)(=O)c3ccccc3C(F)(F)F)C2)s1 (configuration not stated) | 19.4% (inactive)
Cn1nnnc1SCC(=O)NC1CCCc2ccccc21 (configuration not stated) | -7.8% (active)
CCOc1ccc(-c2cccc(NC(=O)c3ccc(Br)o3)c2)nn1 | -8.6% (active)
Fc1ccc(N2CCN(c3ccc4c(C(F)(F)F)cc(C(F)(F)F)nc4n3)CC2)cc1 | -5.3% (active)
COc1ccc(/C=C/C(=O)NC(=S)NNC(=O)c2cccs2)cc1 | 6.5% (inactive)
CC(=O)c1c(N2CCN(Cc3ccccc3)CC2)[nH]c(-c2ccccc2)nc1=S | 50.5% (inactive)
Cc1c(-c2ccccc2)sc2nc[nH]c(=S)c12 | 75% (inactive)
COC(=O)c1c(NS(=O)(=O)Cc2ccccc2)sc2c1CCCC2 | 56.6% (inactive)
Cc1nn(Cc2ccccc2)c2c1C(c1cccnc1)C(C#N)=C(N)O2 (configuration not stated) | 12.9% (inactive)

SMILES | activity change vs negative control
CSc1nc(C)c2c(n1)N(c1ccc(C(C)C)cc1)CC2 | -2.7% (active)
O=C(CCC(=O)Nc1ccccc1)NNC(=O)c1ccco1 | 3.9% (inactive)
CCOC(=O)c1c(O)c2ccccc2n(C)c1=O | 17.5% (inactive)
CCOc1ccc(NC(=S)NS(=O)(=O)c2cc(Br)ccc2OCC)cc1 | 50.4% (inactive)
O=C(NC(=S)NNC(=O)[C@H]1C[C@@H]1c1ccccc1)c1cccc(F)c1 | -9% (active)
Cc1ccc(NC(=S)NC(=O)c2ccc(-c3ccccc3)cc2)cc1 | 10.9% (inactive)
O=C(CN1CCCCCCC1)Nc1cccc(Cl)c1Cl | -6.4% (active)
Cc1cc2ccccn2c1C(=S)NC(=O)c1ccccc1 | 68.1% (inactive)
COc1ccc(CS(=O)(=O)CC2(O)CCN(C(=O)c3cccc(C(F)(F)F)c3)CC2)cc1 | -2.4% (active)
N#C/C(=N/Nc1ccc([N+](=O)[O-])cc1)C(=N)N1CCCCC1 | 17% (inactive)
CC(C)(C)C1(O)CC(C(F)(F)F)=NN1C(=O)Cc1ccc([N+](=O)[O-])cc1 (configuration not stated) | 10.6% (inactive)
O=C(NC(=S)Nc1ccccc1Cl)c1ccco1 | 32.3% (inactive)
c1ccc2c(c1)c1ccccc1n1c(-c3ccc4c(c3)OCO4)nnc21 | 11.9% (inactive)
O=C(NC(=S)NCc1ccccc1)c1ccc(Br)o1 | 93.4% (inactive)
CSC(=S)N/N=C(\C)c1ccccc1 | 64.1% (inactive)
COc1cccc(C(=O)NNC(=O)C(=O)Nc2ccc(C)c(Cl)c2)c1 | 98.2% (inactive)
O=S(=O)(NC(=S)NC1CCCCC1)c1ccc(Br)cc1 | 36.7% (inactive)
O=C(Nc1nnc(-c2ccccc2)o1)c1ccc(Cl)cc1 | 13.6% (inactive)
Cc1ccc(OCC(=O)NC(=S)Nc2ccc(Br)cn2)cc1 | 33.8% (inactive)
O=C(N/N=C/c1ccccn1)c1cc(-c2ccc(Br)cc2)nc2ccccc12 | -4.7% (active)
S=c1nc(C2CCCCC2)n(-c2ccccc2)[nH]1 | 72.6% (inactive)
CCCCCC/C(C)=C1/SC(=S)NC1=O | 94.1% (inactive)
CCOc1ccc2nc(/N=C/c3nc(-c4ccc(Br)cc4)oc3O)sc2c1 | 13.7% (inactive)
COc1cccc(C(=O)NNC(=O)C(=O)Nc2ccc(C)cc2)c1 | 99.7% (inactive)
Cn1cnnc1SCC(=O)NCc1ccccc1 | -1.1% (active)

SMILES | activity change vs negative control
O=C(O)c1ccc(S(=O)(=O)/N=C2\C=C(Nc3ccccc3F)C(=O)c3ccccc32)cc1 | 31.7% (inactive)
S=c1nn[nH]n1C12CC3CC(CC(C3)C1)C2 | 36.2% (inactive)
Cc1cccc(C(=O)NC(=S)NNC(=O)COc2c(C)cccc2C)c1 | -13.3% (active)
O=C(CSc1cn(CC(=O)N2CCCC2)c2ccccc12)NCC1CCCO1 (configuration not stated) | -4.5% (active)
CN(C(=S)NC(=O)c1ccccc1)C1CCCCC1 | 29.8% (inactive)
Nc1nc(O)c(N=Nc2ccc(S(N)(=O)=O)cc2)c(=O)[nH]1 | -2% (active)
O=C(NC(=S)Nc1cc(C(F)(F)F)ccc1N1CCOCC1)c1ccco1 | 11.7% (inactive)
CCOC(=O)c1n[nH]n2c1nc(=S)c1ccccc12 | 77.4% (inactive)
O=c1oc2ccccc2c(Cl)c1CN1CCCCC1 | 32.3% (inactive)
CC[C@@H](C(=O)[C@@H](C)[C@@H](O)[C@H](C)CCc1ccc(C)c(O)c1C(=O)O)[C@H]1O[C@](CC)([C@H]2CC[C@](O)(CC)[C@H](C)O2)C[C@@H]1C | 169% (inactive)
Cc1cc(Cl)ccc1OC(C)C(=O)NCCc1ccc2c(c1)OCCO2 (configuration not stated) | -9.4% (active)
O=C(CSc1nc2ccccc2o1)NCc1n[nH]c(=O)c2ccccc12 | 19.1% (inactive)
Oc1c(N=NC(=S)Nc2ccccc2F)c2ccccc2n1Cc1ccccc1F | 10.9% (inactive)
C=CCn1c(=S)[nH]c2sc3c(c2c1=O)CCC3 | 64.2% (inactive)
CCOC(=O)c1cnn(-c2nc(SC)nc3sc4c(c23)CCCC4)c1N | 5.9% (inactive)
CCN(CC)C(=S)NC(=O)c1ccc(OC)c(Br)c1 | 16.8% (inactive)
CCOc1ccc(/C=C2/SC(=O)NC2=S)cc1 | 111% (inactive)
O=C(NC(=S)N1CCCC1)c1ccc(Cl)cc1 | 26.1% (inactive)
CCCOc1ccc(C2NC(=S)NC(c3ccccc3)=C2C(=O)Nc2ccc(C)cc2)cc1OC (configuration not stated) | 15.3% (inactive)
Cc1nn(CC(=O)Nc2ccc(C(=O)N3CCCC3)cc2)c(=O)c2ccccc12 | 32.9% (inactive)
COc1ccc(C(=O)CC(=O)C(=O)Nc2ccccc2OC)cc1 | 19.3% (inactive)
COc1ccccc1NC(=O)C1CCCN1C(=O)Nc1ccc(F)cc1 (configuration not stated) | 1.7% (inactive)
CCOC(=O)C1=C(N)Oc2cc(O)ccc2C1c1cccnc1 (configuration not stated) | -1.7% (active)
Cc1ccc(NC(=S)NC(=O)c2sc3ccccc3c2Cl)c(C(=O)O)c1 | 36.9% (inactive)
Cc1ccc(-c2onc3ccc(Cl)cc23)cc1 | -2% (active)

SMILES | activity change vs negative control
COc1cccc(C(=O)NNC(=O)C(=O)Nc2cccc(Cl)c2C)c1 | 83.6% (inactive)
Cc1ccc(-c2nc(N)s[n+]2-c2ccccc2)cc1 | 42.6% (inactive)
Cc1ccccc1NC(=O)CN1C(=O)S/C(=C\c2ccc(-c3cc(C(=O)O)ccc3C)o2)C1=O | 10.7% (inactive)
CCn1c(SCC(N)=O)nc2sc3c(c2c1=O)CCCC3 | 60.6% (inactive)
Cc1ccc(-n2c(C)cc(C(=O)CN3CCOCC3)c2C)cc1 | 10.9% (inactive)
Cc1cccc(NC(=O)CN2C(=O)S/C(=C\c3cccn3-c3cccc(C(=O)O)c3)C2=O)c1 | 5.2% (inactive)
S=C(NCCc1ccccc1)NCCN1CCOCC1 | 11.5% (inactive)
O=S(=O)(NC(=S)NC1CCCCC1)c1ccc(Cl)cc1 | 34.4% (inactive)
COc1ccc(OCC(=O)NNC(=O)C(=O)Nc2ccc(C)cc2)cc1 | 7.7% (inactive)
COC(=O)c1ccc(C(=O)NC(=S)Nc2nc3c(s2)CCCC3)cc1 | 37.8% (inactive)
Cc1ccnc(SCCn2c(N3CC(C)OC(C)C3)nc3c2c(=O)n(C)c(=O)n3C)n1 (configuration not stated) | -2% (active)
O=c1c2c3c(sc2[nH]c(=S)n1Cc1ccco1)CCC3 | 56.4% (inactive)
Cc1ccccc1NC(=O)CN1C(=O)S/C(=C\c2ccc(-c3cccc(C(=O)O)c3C)o2)C1=O | -1% (active)
Cc1ccc(/C=N/NC(=O)c2cc(-c3ccncc3)nc3ccccc23)o1 | 2.6% (inactive)
COc1ccc(/C=C/C(=O)Nc2ccccc2C(=O)O)cc1 | 27.2% (inactive)
COc1ccccc1NC(=O)C(=O)NNC(=O)COc1ccc2ccccc2c1 | 115% (inactive)
Cc1ccccc1OCC(=O)NNC(=O)c1ccc2c(=O)n3c(nc2c1)CCC3 | -0.9% (active)
C=CCn1c(SCC(N)=O)nc2scc(-c3ccc(C)o3)c2c1=O | 33% (inactive)
CCC1=NN(C(=O)c2ccc(Cl)cc2)C(O)(c2ccccc2)C1 (configuration not stated) | -0.9% (active)
Cc1ccc(C(C(=O)NC(C)(C)C)N(Cc2cccnc2)C(=O)C(=O)NC2CCCCC2)o1 (configuration not stated) | 14.9% (inactive)
COc1cccc(C(=O)NNC(=O)C(=O)Nc2cccc3ccccc23)c1 | 91% (inactive)
CC(=O)OCC1O[C@@H](O[C@@H]2C[C@H]3C(C)(C)[C@H](OC(C)=O)CC[C@]3(C)[C@H]3CC[C@]45C[C@]4(CC[C@H]5[C@@H](C)C[C@@H](O)[C@H](O)C(C)(C)O)[C@@]32C)[C@H](O)[C@@H](O)[C@@H]1O (some centres not stated) | 32.4% (inactive)
